Experimental data from PubChem BioAssay (NCI).
About 83,000 compounds went through this panel and 20% of them were active in at least one assay; those are over-represented in the sample as a whole.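 48-hour exposure, single concentration, 96-well plates; percent growth endpoint where 0 means no net growth. Active: below 10.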 Unmarked numbers belong to inactive results. Calls of active or inactive are those of the source.

Tests used:
Test in all cases: NCI-60 one-dose screen, 48 h (100 = growth as untreated, 0 = no growth, -100 = all killed)
Settings in all cases: 10 µM unless noted
HCT-15 colon = tested on: HCT-15 colon
HT29 colon = tested on: HT29 colon
SNB-75 CNS = tested on: SNB-75 CNS
SNB-19 CNS = tested on: SNB-19 CNS
U251 CNS = tested on: U251 CNS
PC-3 prostate = tested on: PC-3 prostate
UACC-62 melanoma = tested on: UACC-62 melanoma
LOX IMVI melanoma = tested on: LOX IMVI melanoma
SK-MEL-28 melanoma = tested on: SK-MEL-28 melanoma
SK-MEL-2 melanoma = tested on: SK-MEL-2 melanoma
EKVX NSCLC = tested on: EKVX NSCLC
SN12C renal = tested on: SN12C renal
UO-31 renal = tested on: UO-31 renal
TK-10 renal = tested on: TK-10 renal
A498 renal = tested on: A498 renal
CCRF-CEM leukemia = tested on: CCRF-CEM leukemia
MOLT-4 leukemia = tested on: MOLT-4 leukemia
ACHN renal = tested on: ACHN renal
CAKI-1 renal = tested on: CAKI-1 renal

SMILES	growth (HCT-15 colon)	growth (HT29 colon)	growth (SNB-75 CNS)	growth (SNB-19 CNS)	growth (U251 CNS)	growth (PC-3 prostate)	growth (UACC-62 melanoma)	growth (LOX IMVI melanoma)	growth (SK-MEL-28 melanoma)	growth (SK-MEL-2 melanoma)	growth (EKVX NSCLC)	growth (SN12C renal)	growth (UO-31 renal)	growth (TK-10 renal)	growth (A498 renal)	growth (CCRF-CEM leukemia)	growth (MOLT-4 leukemia)	growth (ACHN renal)	growth (CAKI-1 renal)
CSc1nc2c(c(=O)[nH]1)C1(C(=O)Nc3ccccc31)c1c(nc(SC)[nH]c1=O)N2	107%	112%	99.5%	106%	97.9%	107%	99.8%	102%	105%	105%	108%	102%	87.1%	110%	116%	109%	108%		
COc1ccc(NC(=O)c2ccc(/C=C/C(=O)c3ncc[nH]3)cc2)cc1	35.2%	3.59% (active)	75%	56.1%	18.8%	92.3%	78.2%	26.9%	102%	97.6%	79.8%	70.8%	48.4%	88.8%	86.8%	29.1%	62.4%	86.3%	
O=Nc1c(O)c(Cl)cc2ccccc12	87.9%	83.1%	62%	88.9%	65.6%	66.7%	77.5%	72.4%	92.1%	93.4%	111%	82.6%		66.3%	77.2%	39.4%	45.7%		76.5%
Nc1n[nH]c2ccc([C@@H]3Nc4ccc5cn[nH]c5c4[C@H]4C5CCC(C5)[C@@H]34)cc12 (stereo not given in full)	15%	13.1%	-12.5% (active)	31.4%	23%	16.4%	39.4%	31.9%	61%	55.5%	48.7%	43.9%	38.9%	74.3%		15.6%	20.8%	39.2%	
COc1cc(-c2nn(-c3ccc(C)cc3)cc2C(=O)O)ccc1O	99.4%	107%	87.5%	97.7%	108%	91%	96.1%	86%	104%	93.5%	88.3%		74.7%	133%	110%	97.5%	83.2%	97.5%	
CN(C)c1ccc(N=Nc2ccccn2)c(O)c1	31.6%	24.1%	42.7%	18.6%	11.7%	33.8%	-28.3% (active)	8.14% (active)	32.8%	27.1%	17%	11.3%	-8.47% (active)	38.9%	48.2%	2.26% (active)	2.31% (active)		
Cc1cc(N[C@@H]2CCC[C@H](Nc3ccnc4cc(Cl)ccc34)C2)nc(N2CCCCCC2)n1	-73.2% (active)	-59.9% (active)	-83.7% (active)	-22.2% (active)	-92.6% (active)	-67.7% (active)	-90.2% (active)	-86.3% (active)	-80.3% (active)	-75.7% (active)	7.62% (active)	-74.8% (active)	-95.6% (active)	-67.7% (active)	-87.6% (active)	-23.1% (active)	-18.5% (active)	-85.5% (active)	
CSc1ccc(-c2ccccc(=O)c2O)cc1	26.9%	25.7%	34.6%	17.5%	9.54% (active)	30.9%	-23% (active)	9.8% (active)	26.9%	15.2%	11.5%	11.9%	-17.8% (active)	33.4%	36.2%	3.72% (active)	2.65% (active)	6.58% (active)	
C#CC(F)(F)[C@]1(O)CC[C@H]2[C@@H]3CCC4=CC(=O)CCC4=C3[C@@H](c3ccc(C4CC4)cc3)C[C@@]21C	59.3%	-63.9% (active)	-15.9% (active)	46.1%	-32.2% (active)	-53.8% (active)	26.7%	-84.6% (active)	90.2%	59.5%	-67.4% (active)		-84.8% (active)	99.8%	-5.83% (active)	-63% (active)	-6.54% (active)	40.4%	-73.3% (active)
O=c1ccccc(-c2ccc(-c3ccco3)cc2)c1O	29%	24.9%	38.8%	19.3%	8.2% (active)	32%	-42.3% (active)	8.59% (active)	30.7%	19.9%	11.8%	11.3%		33.5%	39%	5.03% (active)	7.73% (active)	9.23% (active)	
Clc1ccc2c(NCCNc3nc(N4CCOCC4)nc4ccccc34)ccnc2c1	15.2%	-69.2% (active)	-94.4% (active)	5.66% (active)	-93.1% (active)	34%	-64.9% (active)	-83.5% (active)	-47.5% (active)	-42.9% (active)	31.1%	0.0194% (active)	-89% (active)	-88.6% (active)	-12.8% (active)	-8.56% (active)	11.7%	-44.2% (active)	
O=C(Cc1ccc(/C=C/C(=O)c2ncc[nH]2)cc1)Nc1ccc(F)cc1	5.31% (active)	3.91% (active)	20.4%	14.2%	8.1% (active)	32.9%	40.5%	2.77% (active)	87.2%	79.1%	34.8%	17.4%	17.2%	35.9%	66.9%	2.63% (active)	14.7%		
CC[N+](CC)=c1sc2c(s1)C(c1ccc(Cl)cc1)Oc1ccc(Cl)cc1-2 (stereo not given)	62.9%	0.814% (active)	4.43% (active)	12%	-53.8% (active)	3.92% (active)	-2.82% (active)	-62.7% (active)	18%	-31.3% (active)	16.4%	5.19% (active)	70.5%	44%	28.6%	-17% (active)	-10.1% (active)	88.5%	
CC(=O)Nc1ccc(S(=O)(=O)Nc2cccc(-c3nc(-c4ccc(NC(=O)c5cccnc5)cc4Cl)no3)c2)cc1	88.3%	9.79% (active)	27.6%	37.7%	29.7%	25.8%	37.4%	40.2%	50.6%	35.9%	54.3%		82.9%	69.9%	36.9%	23.3%	25.8%	81.2%	90.6%
N#CN1CCC[C@H]1C(=O)N1CCc2c(-c3[nH]nc4ncccc34)cccc21	7.65% (active)	-53.9% (active)	-16% (active)	17.1%	-27.6% (active)	21.6%	7.64% (active)	4.55% (active)	24.6%	3.74% (active)	14.6%		2.24% (active)	-15.6% (active)	-36.5% (active)	17.5%	7.28% (active)	6.01% (active)	-32.8% (active)
COc1ccc(SC2c3cc(OC)c(OC)cc3Oc3nc(N)c(C#N)c(N)c32)cc1 (stereo not given)	-62.2% (active)	-24.9% (active)	-65.2% (active)	-83% (active)	-98.6% (active)	-76.8% (active)	-75.1% (active)	-92.7% (active)	-70.1% (active)	-26.3% (active)	-51.7% (active)	-90.6% (active)	-100% (active)	-49.6% (active)	-13.8% (active)	-37.2% (active)	-26.8% (active)	-95.6% (active)	
CC(C)(C)c1cc(/C=N\NC(=O)/C=C/C=C/c2ccc3c(c2)OCO3)c(O)c(C(C)(C)C)c1	63.7%	92%	31.9%	85.5%	84%	69.1%	71.5%	61.7%	85.8%	89%	75%	87.6%		96%		55.7%	74.7%	75.9%	
CCN1CCC2(CC1)NC(=O)c1c(c3ccc(Cl)c(Cl)c3n1C)C2C#N (stereo not given)	14.3%	7.28% (active)	51.2%	84.9%	57%	47.1%	-83.2% (active)	30.6%	-100% (active)	21.4%	68.8%	49.4%	43%	54.5%	3.01% (active)	39.5%	24.4%	45.6%	
